Reference: the supplement of paper PMC11732987, “Enantioselective OTUD7B fragment discovery through chemoproteomics screening and high-throughput optimisation” (Communications Chemistry, 2025)

Key:
Experiment in all cases: log2 ratio of Biotin-Ahx-Ub-VS probe labelling (fragment/DMSO); higher = less target engagement (more negative = stronger competition), active = hit call of the paper (q ≤ 0.05, log2 ratio ≤ -1)
Details in all cases: compound concentration: 200 uM; treatment time: 3 h
USP42 = molecular target: T1, USP42 (UniProt Q9H9J4)
T1 sequence (whole entry): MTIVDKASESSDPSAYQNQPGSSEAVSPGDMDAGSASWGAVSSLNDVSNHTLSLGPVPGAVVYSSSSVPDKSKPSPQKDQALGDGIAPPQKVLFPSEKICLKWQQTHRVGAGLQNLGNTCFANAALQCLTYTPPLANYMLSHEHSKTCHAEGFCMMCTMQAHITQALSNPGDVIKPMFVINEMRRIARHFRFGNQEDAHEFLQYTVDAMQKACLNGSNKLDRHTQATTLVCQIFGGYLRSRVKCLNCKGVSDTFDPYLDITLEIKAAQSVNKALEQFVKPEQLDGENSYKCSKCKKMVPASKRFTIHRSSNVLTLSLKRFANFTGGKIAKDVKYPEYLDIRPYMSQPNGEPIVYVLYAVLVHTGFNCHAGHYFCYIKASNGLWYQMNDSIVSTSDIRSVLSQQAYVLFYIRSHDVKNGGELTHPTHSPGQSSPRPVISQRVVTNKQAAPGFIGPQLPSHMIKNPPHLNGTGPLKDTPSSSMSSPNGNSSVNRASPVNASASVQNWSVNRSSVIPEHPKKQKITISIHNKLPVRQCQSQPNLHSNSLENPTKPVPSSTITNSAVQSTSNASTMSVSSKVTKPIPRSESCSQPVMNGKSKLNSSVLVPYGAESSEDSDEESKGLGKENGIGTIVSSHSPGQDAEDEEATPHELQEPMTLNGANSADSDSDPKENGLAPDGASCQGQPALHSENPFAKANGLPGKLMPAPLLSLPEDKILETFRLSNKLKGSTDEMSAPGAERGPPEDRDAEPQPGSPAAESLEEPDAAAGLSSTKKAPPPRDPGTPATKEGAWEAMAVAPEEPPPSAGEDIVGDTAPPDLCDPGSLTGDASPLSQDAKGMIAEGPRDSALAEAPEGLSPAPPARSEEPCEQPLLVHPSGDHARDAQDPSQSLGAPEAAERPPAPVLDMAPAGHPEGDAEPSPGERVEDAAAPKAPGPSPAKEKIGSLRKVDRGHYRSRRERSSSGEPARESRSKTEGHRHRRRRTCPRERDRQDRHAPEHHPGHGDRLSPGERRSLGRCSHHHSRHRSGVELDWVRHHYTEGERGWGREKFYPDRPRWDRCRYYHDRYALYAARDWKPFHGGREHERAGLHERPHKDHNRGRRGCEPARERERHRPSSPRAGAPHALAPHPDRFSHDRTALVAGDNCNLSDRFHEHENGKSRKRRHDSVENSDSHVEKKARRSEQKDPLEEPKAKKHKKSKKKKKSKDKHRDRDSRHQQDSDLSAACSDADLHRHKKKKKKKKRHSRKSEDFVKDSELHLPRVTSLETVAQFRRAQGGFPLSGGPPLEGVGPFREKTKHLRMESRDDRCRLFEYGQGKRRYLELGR
Outline: (§1)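 HEK293T lysate, 495 µg per sample in Tris/CHAPS/IGEPAL buffer with protease inhibitors, was treated in triplicate with fragment at 200 µM or vehicle for 3 h and then with Biotin-Ahx-Ub-VS at 0.5 µM final for 1 h. Labelled DUBs were NeutrAvidin-enriched, digested with LysC and trypsin, and run by diaPASEF LC-MS/MS. Spectronaut label-free quantities were global-median-normalised, and values are average log2 fragment/vehicle ratios by unpaired t-test on proteins with ≥2 unique peptides.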

USP46 = USP46 (UniProt P62068)
Outline: as §1

USP47 = molecular target: T2, USP47 (UniProt Q96K76)
T2 sequence (whole entry): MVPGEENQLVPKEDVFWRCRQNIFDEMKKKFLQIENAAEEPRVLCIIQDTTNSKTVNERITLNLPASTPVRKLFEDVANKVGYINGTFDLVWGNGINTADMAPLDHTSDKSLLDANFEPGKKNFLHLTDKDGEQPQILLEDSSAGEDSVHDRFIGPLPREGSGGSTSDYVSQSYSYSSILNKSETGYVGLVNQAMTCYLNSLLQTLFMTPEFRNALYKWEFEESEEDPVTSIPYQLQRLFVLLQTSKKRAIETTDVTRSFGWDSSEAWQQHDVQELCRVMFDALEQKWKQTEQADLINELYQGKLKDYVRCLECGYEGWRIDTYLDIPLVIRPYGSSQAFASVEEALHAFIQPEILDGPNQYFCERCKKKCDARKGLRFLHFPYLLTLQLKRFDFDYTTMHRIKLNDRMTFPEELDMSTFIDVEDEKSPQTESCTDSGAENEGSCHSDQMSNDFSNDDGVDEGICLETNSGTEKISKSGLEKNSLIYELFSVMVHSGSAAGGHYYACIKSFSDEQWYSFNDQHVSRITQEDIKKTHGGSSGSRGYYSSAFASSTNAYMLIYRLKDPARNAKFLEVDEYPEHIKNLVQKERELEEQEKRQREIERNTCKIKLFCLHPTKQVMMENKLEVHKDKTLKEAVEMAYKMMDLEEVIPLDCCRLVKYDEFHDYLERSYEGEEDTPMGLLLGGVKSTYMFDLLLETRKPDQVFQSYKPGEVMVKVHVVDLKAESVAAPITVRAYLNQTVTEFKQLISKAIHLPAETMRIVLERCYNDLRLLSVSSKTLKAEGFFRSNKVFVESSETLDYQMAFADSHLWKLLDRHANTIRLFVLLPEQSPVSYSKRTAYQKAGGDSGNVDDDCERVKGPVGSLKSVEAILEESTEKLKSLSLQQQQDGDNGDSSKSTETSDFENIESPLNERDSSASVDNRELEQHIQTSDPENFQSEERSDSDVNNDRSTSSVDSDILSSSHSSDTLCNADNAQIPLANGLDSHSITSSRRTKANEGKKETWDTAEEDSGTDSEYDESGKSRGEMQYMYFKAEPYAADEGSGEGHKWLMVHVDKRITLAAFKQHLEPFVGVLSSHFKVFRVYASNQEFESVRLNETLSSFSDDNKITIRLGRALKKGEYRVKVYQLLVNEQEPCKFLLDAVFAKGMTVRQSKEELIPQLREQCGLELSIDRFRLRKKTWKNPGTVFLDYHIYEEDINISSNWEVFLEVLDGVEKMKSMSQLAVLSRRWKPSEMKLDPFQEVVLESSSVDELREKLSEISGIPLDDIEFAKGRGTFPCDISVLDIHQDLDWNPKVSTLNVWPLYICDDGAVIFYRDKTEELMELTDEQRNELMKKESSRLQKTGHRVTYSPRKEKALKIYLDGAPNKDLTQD
Outline: as §1

USP48 = molecular target: T3, USP48 (UniProt Q86UV5)
T3 sequence (whole entry): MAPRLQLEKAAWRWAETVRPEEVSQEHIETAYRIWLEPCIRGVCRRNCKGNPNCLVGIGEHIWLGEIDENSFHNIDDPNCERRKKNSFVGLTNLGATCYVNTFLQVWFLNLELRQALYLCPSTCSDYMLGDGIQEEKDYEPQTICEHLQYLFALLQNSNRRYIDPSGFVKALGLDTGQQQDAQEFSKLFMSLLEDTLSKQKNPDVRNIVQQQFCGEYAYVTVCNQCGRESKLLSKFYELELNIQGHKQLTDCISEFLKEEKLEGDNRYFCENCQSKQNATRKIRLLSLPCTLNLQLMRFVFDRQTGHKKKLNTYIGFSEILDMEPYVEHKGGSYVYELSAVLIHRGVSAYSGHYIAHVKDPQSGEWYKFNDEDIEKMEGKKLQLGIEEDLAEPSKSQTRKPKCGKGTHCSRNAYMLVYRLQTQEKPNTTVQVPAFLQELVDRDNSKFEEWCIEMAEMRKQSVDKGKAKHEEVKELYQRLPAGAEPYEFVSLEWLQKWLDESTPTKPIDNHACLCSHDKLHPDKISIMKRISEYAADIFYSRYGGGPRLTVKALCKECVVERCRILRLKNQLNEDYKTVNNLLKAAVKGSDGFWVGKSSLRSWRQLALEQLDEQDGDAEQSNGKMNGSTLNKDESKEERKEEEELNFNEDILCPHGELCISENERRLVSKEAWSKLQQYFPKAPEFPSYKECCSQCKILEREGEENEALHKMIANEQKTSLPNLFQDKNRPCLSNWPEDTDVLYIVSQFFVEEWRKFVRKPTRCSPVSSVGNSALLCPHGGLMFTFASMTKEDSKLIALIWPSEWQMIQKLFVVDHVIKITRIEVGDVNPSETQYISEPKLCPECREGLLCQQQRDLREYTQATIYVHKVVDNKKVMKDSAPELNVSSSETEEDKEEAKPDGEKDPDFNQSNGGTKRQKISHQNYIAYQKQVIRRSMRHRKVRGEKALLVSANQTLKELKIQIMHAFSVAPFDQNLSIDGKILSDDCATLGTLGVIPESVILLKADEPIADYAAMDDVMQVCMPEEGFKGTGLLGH
Outline: as §1

USP5 = molecular target: T4, USP5 (UniProt P45974)
T4 sequence (whole entry): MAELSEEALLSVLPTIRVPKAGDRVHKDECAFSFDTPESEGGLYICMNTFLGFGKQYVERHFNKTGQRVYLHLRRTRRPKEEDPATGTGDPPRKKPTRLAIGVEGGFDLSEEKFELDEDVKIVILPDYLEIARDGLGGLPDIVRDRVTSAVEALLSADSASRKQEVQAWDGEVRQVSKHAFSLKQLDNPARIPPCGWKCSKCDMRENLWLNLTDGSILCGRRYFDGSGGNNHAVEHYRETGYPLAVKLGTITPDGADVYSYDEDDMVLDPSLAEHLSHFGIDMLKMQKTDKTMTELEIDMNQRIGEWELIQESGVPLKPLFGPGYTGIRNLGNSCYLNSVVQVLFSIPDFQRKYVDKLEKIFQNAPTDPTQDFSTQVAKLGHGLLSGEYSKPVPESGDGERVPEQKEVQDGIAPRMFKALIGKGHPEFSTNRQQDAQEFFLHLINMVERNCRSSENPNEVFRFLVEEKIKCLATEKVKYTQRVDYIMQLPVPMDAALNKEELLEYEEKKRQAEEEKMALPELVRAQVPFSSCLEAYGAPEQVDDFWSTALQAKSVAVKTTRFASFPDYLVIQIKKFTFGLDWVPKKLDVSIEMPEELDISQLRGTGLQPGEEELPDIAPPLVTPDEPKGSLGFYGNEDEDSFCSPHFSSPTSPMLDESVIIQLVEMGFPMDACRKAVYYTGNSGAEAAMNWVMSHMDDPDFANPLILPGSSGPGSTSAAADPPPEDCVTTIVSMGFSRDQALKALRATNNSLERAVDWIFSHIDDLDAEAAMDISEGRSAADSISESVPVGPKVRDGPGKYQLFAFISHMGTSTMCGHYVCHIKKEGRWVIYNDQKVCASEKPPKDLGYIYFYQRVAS
Outline: as §1

USP54 = USP54 (UniProt Q70EL1)
Outline: as §1

USP7 = USP7 (UniProt Q93009)
Outline: as §1

USP8 = molecular target: T5, USP8 (UniProt P40818)
T5 sequence (whole entry): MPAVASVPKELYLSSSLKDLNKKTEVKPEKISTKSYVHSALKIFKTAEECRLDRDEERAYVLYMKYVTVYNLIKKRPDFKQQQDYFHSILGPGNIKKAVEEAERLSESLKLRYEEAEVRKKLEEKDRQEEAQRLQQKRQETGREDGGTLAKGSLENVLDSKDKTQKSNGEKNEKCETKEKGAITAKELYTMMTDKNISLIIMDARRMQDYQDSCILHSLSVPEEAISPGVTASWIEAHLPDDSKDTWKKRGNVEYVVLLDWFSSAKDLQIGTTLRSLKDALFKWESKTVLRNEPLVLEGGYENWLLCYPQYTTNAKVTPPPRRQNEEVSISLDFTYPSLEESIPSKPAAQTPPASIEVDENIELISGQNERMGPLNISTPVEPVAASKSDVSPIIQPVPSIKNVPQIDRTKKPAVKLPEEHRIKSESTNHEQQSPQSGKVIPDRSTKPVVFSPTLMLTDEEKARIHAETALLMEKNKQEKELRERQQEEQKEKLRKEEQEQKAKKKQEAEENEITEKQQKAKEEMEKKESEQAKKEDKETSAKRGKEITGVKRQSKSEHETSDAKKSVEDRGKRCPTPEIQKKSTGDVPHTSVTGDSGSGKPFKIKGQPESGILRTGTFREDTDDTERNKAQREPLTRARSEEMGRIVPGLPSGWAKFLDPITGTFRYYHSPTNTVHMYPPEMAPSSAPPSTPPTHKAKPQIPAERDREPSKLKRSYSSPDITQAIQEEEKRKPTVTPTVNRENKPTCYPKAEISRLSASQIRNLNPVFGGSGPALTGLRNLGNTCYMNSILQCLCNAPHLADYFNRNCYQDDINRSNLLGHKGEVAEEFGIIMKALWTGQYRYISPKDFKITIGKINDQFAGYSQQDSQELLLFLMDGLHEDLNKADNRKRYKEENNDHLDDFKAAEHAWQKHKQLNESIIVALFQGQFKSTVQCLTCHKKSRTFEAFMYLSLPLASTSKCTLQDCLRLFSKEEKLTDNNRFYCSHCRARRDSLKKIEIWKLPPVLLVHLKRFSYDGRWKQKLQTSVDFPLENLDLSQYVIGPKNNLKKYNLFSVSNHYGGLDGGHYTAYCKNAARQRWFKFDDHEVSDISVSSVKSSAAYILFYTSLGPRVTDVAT
Outline: as §1

USP9X = USP9X (UniProt Q93008)
Outline: as §1

UniProt O00487 = molecular target: UniProt O00487
Outline: as §1

Measured: log2 ratio of Biotin-Ahx-Ub-VS probe labelling

Chain of UniProt O00487 (O00487 whole entry): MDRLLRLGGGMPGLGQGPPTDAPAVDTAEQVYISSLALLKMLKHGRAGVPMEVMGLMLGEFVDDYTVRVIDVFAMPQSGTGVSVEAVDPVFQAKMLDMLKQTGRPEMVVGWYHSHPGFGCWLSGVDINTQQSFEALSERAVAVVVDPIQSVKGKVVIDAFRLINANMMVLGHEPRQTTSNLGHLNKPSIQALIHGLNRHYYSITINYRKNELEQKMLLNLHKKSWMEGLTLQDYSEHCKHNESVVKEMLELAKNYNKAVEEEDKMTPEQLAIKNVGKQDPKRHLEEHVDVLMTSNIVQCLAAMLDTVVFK
Chain of USP7 (Q93009 whole entry, looked up): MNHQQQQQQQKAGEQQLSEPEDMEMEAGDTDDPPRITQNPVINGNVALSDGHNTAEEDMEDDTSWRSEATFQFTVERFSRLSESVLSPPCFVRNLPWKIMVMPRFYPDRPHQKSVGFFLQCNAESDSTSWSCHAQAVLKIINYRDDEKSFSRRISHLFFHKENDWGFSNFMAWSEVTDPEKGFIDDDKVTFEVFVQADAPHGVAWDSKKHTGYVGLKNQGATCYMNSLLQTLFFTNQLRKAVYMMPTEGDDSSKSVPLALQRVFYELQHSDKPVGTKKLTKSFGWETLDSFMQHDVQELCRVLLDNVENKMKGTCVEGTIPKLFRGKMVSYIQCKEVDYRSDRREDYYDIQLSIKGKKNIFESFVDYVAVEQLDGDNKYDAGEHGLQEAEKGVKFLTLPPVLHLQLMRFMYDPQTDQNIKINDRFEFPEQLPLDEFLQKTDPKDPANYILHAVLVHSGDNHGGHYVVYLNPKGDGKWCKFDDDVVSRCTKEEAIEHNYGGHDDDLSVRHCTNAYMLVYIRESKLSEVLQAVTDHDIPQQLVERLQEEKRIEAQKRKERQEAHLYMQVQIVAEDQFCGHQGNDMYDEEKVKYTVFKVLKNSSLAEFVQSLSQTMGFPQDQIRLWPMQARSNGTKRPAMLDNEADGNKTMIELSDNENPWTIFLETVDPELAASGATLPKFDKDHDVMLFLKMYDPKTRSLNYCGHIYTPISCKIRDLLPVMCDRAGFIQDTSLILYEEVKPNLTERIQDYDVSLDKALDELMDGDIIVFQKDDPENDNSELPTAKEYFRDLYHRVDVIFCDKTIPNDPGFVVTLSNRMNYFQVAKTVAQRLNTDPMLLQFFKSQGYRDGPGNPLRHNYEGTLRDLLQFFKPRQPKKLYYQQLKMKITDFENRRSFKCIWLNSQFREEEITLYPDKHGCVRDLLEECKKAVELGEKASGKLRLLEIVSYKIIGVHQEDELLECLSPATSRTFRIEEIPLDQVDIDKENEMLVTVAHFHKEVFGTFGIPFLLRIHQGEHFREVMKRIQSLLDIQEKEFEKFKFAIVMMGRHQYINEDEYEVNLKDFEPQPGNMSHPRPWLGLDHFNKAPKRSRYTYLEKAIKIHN
Chain of USP9X (Q93008 whole entry): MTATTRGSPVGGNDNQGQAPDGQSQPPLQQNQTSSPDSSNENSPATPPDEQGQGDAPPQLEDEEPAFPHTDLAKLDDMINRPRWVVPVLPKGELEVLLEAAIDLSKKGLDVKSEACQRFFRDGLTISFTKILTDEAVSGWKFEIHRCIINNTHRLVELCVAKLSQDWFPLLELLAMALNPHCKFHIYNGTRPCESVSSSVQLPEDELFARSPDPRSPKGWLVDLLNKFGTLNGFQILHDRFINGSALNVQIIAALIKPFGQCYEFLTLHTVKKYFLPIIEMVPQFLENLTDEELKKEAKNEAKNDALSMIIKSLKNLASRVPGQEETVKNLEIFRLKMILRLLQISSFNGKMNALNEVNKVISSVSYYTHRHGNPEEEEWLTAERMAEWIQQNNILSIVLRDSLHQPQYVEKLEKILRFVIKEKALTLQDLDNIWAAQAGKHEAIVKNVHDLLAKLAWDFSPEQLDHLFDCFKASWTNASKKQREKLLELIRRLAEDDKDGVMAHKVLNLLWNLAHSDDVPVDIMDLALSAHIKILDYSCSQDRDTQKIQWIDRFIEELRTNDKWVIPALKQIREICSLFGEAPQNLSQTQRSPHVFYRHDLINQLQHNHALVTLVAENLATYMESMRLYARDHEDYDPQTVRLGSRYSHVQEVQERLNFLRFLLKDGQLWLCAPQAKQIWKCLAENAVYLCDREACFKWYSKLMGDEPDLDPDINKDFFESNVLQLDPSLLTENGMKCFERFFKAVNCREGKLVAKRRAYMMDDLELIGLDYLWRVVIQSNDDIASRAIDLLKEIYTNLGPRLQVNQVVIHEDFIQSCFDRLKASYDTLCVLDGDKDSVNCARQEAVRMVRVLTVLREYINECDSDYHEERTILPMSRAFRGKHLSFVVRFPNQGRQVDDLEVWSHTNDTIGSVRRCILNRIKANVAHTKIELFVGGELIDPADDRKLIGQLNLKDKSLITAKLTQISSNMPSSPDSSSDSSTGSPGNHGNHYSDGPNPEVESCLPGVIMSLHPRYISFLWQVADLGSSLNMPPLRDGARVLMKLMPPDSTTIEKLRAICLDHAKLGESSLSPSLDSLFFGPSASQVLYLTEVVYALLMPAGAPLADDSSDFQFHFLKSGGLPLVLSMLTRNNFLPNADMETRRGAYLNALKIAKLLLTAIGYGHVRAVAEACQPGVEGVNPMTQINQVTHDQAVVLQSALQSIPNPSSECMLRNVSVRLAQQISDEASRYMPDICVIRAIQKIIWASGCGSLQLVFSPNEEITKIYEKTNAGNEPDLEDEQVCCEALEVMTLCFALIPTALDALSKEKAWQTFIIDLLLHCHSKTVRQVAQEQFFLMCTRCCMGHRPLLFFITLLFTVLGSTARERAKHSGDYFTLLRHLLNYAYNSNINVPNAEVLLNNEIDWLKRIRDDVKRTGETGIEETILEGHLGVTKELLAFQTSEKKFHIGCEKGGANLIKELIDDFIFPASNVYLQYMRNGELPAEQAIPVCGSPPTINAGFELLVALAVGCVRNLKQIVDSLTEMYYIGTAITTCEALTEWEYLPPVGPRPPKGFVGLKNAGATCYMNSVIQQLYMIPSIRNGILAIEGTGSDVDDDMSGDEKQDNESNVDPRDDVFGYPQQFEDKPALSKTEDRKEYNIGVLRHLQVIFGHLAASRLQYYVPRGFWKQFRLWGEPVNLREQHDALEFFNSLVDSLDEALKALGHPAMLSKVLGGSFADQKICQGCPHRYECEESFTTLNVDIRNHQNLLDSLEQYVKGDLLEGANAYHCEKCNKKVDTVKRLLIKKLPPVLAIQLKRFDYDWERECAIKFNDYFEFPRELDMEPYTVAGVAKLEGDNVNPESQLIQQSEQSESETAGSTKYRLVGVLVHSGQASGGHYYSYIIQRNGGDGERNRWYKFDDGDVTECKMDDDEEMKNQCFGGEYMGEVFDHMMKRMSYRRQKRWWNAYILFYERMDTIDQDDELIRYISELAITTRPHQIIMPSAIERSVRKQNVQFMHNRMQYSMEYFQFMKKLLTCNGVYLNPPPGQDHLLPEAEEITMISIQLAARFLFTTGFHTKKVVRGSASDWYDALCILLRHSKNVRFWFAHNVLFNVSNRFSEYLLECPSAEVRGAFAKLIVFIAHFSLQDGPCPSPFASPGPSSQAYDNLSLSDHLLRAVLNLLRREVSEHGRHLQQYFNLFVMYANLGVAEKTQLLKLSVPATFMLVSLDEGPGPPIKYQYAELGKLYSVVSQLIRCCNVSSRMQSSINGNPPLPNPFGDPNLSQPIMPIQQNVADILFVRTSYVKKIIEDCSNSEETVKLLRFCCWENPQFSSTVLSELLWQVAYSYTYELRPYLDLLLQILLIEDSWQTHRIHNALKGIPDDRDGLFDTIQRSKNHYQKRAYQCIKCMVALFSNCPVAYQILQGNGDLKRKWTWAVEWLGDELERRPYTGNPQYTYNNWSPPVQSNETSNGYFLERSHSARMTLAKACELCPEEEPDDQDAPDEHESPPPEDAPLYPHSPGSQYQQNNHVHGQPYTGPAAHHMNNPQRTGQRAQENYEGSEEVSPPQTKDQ
Chain of USP46 (P62068 whole entry): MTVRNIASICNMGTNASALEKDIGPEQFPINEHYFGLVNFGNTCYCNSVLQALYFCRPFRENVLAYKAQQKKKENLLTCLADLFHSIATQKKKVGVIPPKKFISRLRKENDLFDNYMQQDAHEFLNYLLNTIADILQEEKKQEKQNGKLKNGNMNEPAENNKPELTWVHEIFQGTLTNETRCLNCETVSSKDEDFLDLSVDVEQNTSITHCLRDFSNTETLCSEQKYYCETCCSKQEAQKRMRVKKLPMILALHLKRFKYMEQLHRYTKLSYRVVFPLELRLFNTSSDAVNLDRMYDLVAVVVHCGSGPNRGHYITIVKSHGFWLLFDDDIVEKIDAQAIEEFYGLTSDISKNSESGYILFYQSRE

CCN(Cc1ccc(C#N)cc1F)C(=O)CCl
inactive: USP42 -0.249 | USP46 -0.114 | USP47 -0.791 | USP5 0.258 | USP54 0.521 | USP8 -0.229 | USP9X -0.229 | UniProt O00487 -0.0587
active: USP48 -1.26 | USP7 -1.26
